Shown is part of a subset that was picked to be rich in hits.
Tg IFNy HTS: blocks Toxoplasma gondii growth in the presence of IFN-gamma | Toxoplasma gondii growth in IFN-gamma-treated host cells; hits give low values | activity change, negative = inhibition, % (no concentration beside the values) | actives 3.8% (n = 69,000) | AID 1259416; in the data active = activity change below about -70%, passing the limit was not always enough;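 note: host cells are HeLa cells infected with Toxoplasma gondii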
A number is an active result; n = inactive.

SMILES	Tg IFNy HTS
COc1nn(CC(=O)Nc2nc3c(s2)CCCCCC3)c(=O)c2ccccc12	-86
O=C(c1ccc(-c2ccc(F)cc2)o1)N1CCC(n2c(=O)oc3ccccc32)CC1	n
CCN1CCC(CN(CC)C(=O)c2ccc(S(N)(=O)=O)cc2)C1 (configuration not stated)	n
O=S(=O)(c1ccccc1)N1N=C2CCCCC2C1(O)C(F)(F)F (configuration not stated)	n
CC(C)N1CCOCC2(CCCN(C(=O)c3ccc(-n4cccc4)cc3)C2)C1 (configuration not stated)	n
O=C(O)C1CC2(CCNCC2)CN1C(=O)[C@H]1CCCO1 (some centres not stated)	n
COc1cc(C)c(C(=O)CSc2nnc(CC(=O)Nc3ccc(F)cc3)n2C)cc1C	n
Cc1nc(-c2cnccn2)sc1C(=O)Nc1ccc(N2CCOCC2)cc1	n
COc1ccc2c3c(n(C)c2c1)[C@@H](CO)N(C(=O)c1ccc(F)cc1)CC31CCN(C)CC1	n
CCOc1ccccc1-c1nc(Cn2ccn3nc(-c4ccccc4OC)cc3c2=O)c(C)o1	n
COc1ccc(-c2nc(-c3ccncc3)[nH]c(=O)n2)cc1	n
CCNC(=O)c1cccc(-c2cc(N)nc3[nH]ccc23)c1	n
CC(C)(C)C(=O)OCOP(=O)(COCCn1cnc2c(N)ncnc21)OCOC(=O)C(C)(C)C	-80.0
O=C1N(Cc2ccccn2)C(=O)C2(CCN(Cc3ccc4c(c3)OCO4)CC2)N1CCc1ccccc1	n
Cc1ccc(-c2nnc(-c3nc(NCCCN4CCCC4=O)c4ccccc4n3)o2)cc1	n
COC(=O)c1ccc(OC2OCCOC2Oc2ccc(C(=O)OC)cc2)cc1 (configuration not stated)	n
Nc1nc(Cl)nc2c1ncn2C1OC(CO)C(O)C1F (configuration not stated)	-78.4
Cn1c(CNC(=O)COc2ccccc2)cc2cc(Cl)ccc21	n
O=C1CCc2cc(NS(=O)(=O)c3ccc(C(F)(F)F)cc3)ccc2N1	n
COCCCNC(=O)c1cncc(N(C)S(=O)(=O)c2ccccc2)c1	n
Cc1ccccc1-c1nc(Cn2ccn3nc(-c4cccs4)cc3c2=O)c(C)o1	n
COCCN(CCOC)C(=O)c1ccc2ccc(N3CCC(C)CC3)n2c1	-88
CSc1ccc(C2c3[nH]c4ccccc4c3CCN2C(=O)c2cccc(C)c2)cc1 (configuration not stated)	-114.6
COc1cc(C)c2c(c1)C=CC1C2CCC2(C)C(O)CCC12 (configuration not stated)	n
N#Cc1c(NC(=O)C2CC(c3cccc(Br)c3)=NO2)sc2c1CCC2 (configuration not stated)	n
SMILES	Tg IFNy HTS
Cc1cccc(-c2nc(Cn3nnc(C(=O)NCc4cccc(Cl)c4)c3C)c(C)o2)c1	-97
Cc1cc(C)n(Cc2nc(-c3ccc(NC(=O)c4ccc5c(c4)OCO5)cc3)oc2C)n1	-98
COc1ccc(CC(=O)Nc2ccc(-c3nc(Cn4cc(C)cn4)c(C)o3)cc2)cc1	n
CC(C)c1cc(C(=O)N2CCCC3(CN(C)C(=O)O3)C2)n[nH]1 (configuration not stated)	n
O=C1c2cccc(O)c2C(=O)c2c(O)cccc21	n
COc1ccc(Cl)cc1NC(=O)c1nc(Nc2ccccc2)c2ccccc2n1	n
Cn1c(Br)nc2ccccc21	n
O=C(c1ccc(Cl)cc1)C(CCN1CCCCCC1)c1ccccc1 (configuration not stated)	n
Cc1nc(C2CCCNC2)cc(N(C)Cc2cccc3cnccc23)n1 (configuration not stated)	n
C[C@@H]1CN([C@@H](C)CO)C(=O)c2c(c3ccccc3n2C)-c2ccccc2CO[C@@H]1CN(C)S(=O)(=O)c1ccc([N+](=O)[O-])cc1	n
COc1ccc(-c2nc3c(s2)CN(C(=O)Nc2ccc(C)cc2)CC3)cc1OC	n
O=C(NC(=O)c1ccc(C(F)(F)F)cc1)NN1CCCCCC1	-77.0
O=C(Nc1nnc(Cc2ccc(Cl)cc2)s1)c1nc2ncccn2n1	n
O=C(NC(=O)c1cnccc1C(F)(F)F)Nc1ccc(Cl)cc1Cl	n
NC(=O)c1cc(-c2ccnc3[nH]ccc23)ccc1Cl	-89
CCC[C@H](N[C@H]1CCc2cc(F)cc(F)c2C1)C(=O)Nc1cn(C(C)(C)CNCC(C)(C)C)cn1	n
CCN1c2cc(C)ccc2-n2cccc2C12CCN(C(=O)Nc1cccc(SC)c1)CC2	-87
O=C(Nc1ccc(Cl)cc1)N1CCN(c2cccc3[nH]ccc23)CC1	n
CN(Cc1n[nH]c2c1CCCC2)Cc1cc2ccccc2[nH]c1=O	n
COC(=O)[C@@H]1C[C@@H](O)CN1C(=O)CCC(=O)NC1CCCCCC1	n
COc1cccc(CC(=O)N2CCC3(CC2)Nc2ccc(Cl)cc2-n2cccc23)c1	n
COc1cc2c(cc1CN1CCC(NC(C)=O)(c3ccc(F)cc3)CC1)CCC2	n
